What all share (experiment): PBM binding z-score (relative to random genomic background probes); higher = stronger binding; sequences stand for … in GC…GCGATTGACAGCGTAGAATGAAGG
Experiment [1] concerns RARb homodimer (NR concentration 270 nM). The method in brief:
(§1)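 Binding z-scores take random background probes as their reference. They come from custom Agilent 4×180K protein-binding microarrays incubated 1 h with ligand-free nuclear receptor dimers, with antibodies against each partner (one per run) detecting binding. Scanned fluorescence was regression-normalized.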

Experiment [2] concerns RARg:RXRa (NR concentration 270 nM, RXRa partner concentration 90 nM). In a few lines:
as §1

Experiment [3] deals with RARg homodimer (NR concentration 270 nM). In a few lines:
as §1

The test system of experiment [4] is RXRa DBDmut IVT, anti-RXR (DBD mutation: RXRa K156A/R161A, NR concentration 90 nM). In a few lines:
as §1

The subject of experiment [5] is RXRa homodimer (NR concentration 180 nM). The method in brief: as §1
Experiment [6] has as its system THRa:RXRa (NR concentration 90 nM, RXRa partner concentration 90 nM). The method in brief: as §1
Experiment [7] has as its system THRa homodimer (NR concentration 90 nM). The method in brief: as §1
In experiment [8] the test system is VDR homodimer (NR concentration 270 nM). The method in brief:
as §1

The values that follow come from the supplement of paper PMC6555819.

In the case of CCTACTGGGCCAAGGACATTGATCAGTCAAAGCA, the PBM binding z-score in experiment [1] is 0.324; in experiment [2], 0.0324; in experiment [3], 0.267; in experiment [4], -0.538; in experiment [5], -0.348; in experiment [6] it was 1.29. Further, the PBM binding z-score in experiment [7] is 0.695; in experiment [8], 0.333.
In the case of AGTCGAAGTTCACTAGGTAACGTAAGATTCAGCT, the PBM binding z-score was found to be 1.74 in experiment [1]; 2.29 in experiment [2]; 2.93 in experiment [3]; 3.45 in experiment [4]; 1.6 in experiment [5]; 1.05 in experiment [6]. For the same sequence, the PBM binding z-score is -0.0118 in experiment [7] and 2.7 in experiment [8].
For GGAACGAGGGCTAAGTTGATAGCATCTGTCGACG, the PBM binding z-score in experiment [1] was -0.586; in experiment [2], -0.0723; in experiment [3] it was 0.11; in experiment [4], 0.186; in experiment [5], -0.114; in experiment [6], -0.638. Besides, the values for the PBM binding z-score in experiment [7] and in experiment [8] were -0.828 and -0.365, respectively.
Regarding CGTTCAAGGTCAATGCTAGGTCAGTGAAAGCATT, the PBM binding z-score in experiment [1] was found to be 4.78; in experiment [2], 7.74; in experiment [3] it was 7.18; in experiment [4], 4.09; in experiment [5], 5.88; in experiment [6], 4.72. The PBM binding z-score worked out at 3.33 in experiment [7] and 3.44 in experiment [8].
AATACACGGTCACTAGGCCAGAGTAGGTACGAAT: the PBM binding z-score in experiment [1] is 1.85; in experiment [2], 1.78; in experiment [3] it was 2.19; in experiment [4], 0.0529; in experiment [5], 0.672; in experiment [6], 0.48. Further, the results for the PBM binding z-score in experiment [7] and in experiment [8] were -0.267 and 0.314, respectively.
In the case of CCAGACAGGTGAAAGGTAACTGAGTCTGGTACGC, the PBM binding z-score is 0.792 in experiment [1]; 1.55 in experiment [2]; 0.856 in experiment [3]; -0.0997 in experiment [4]; 2.19 in experiment [5]; 0.931 in experiment [6]. Besides, the PBM binding z-score in experiment [7] is -0.381; in experiment [8] it was -0.0816.
As for TCTAGCAGGCCAGAGGGTCACACAAGAGGTACGG, the PBM binding z-score in experiment [1] came to 3.1; in experiment [2], 3.52; in experiment [3], 3.05; in experiment [4], 0.175; in experiment [5], 4; in experiment [6], 2.25. Also, the PBM binding z-score is 0.165 in experiment [7] and 0.773 in experiment [8].
